High-throughput results (PubChem BioAssay)
IMPase Li inh: cell-permeable IMPase inhibitors with lithium potentiation; CHO-M1 cells, IP1 TR-FRET (IP-One), carbachol + lithium; Potency, µM (titrated, usually from 59.4 µM), for inactives: top-dose activity, negative = IMPase inhibition, usual class: inhibitors; 210,000 tested, 0.35% active; AID 1457;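 further: IP1 builds up when IMPase is blocked and the TR-FRET signal falls; potency means the concentration at half of the fitted maximal effect; plate controls were basal vehicle for no effect and high inhibitor control for full effect; nearly all actives have a fitted effect of over 50% in size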
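IP1 accumulation measured by competitive TR-FRET in lysed CHO-M1 cells after 30 min compound exposure at 37C, with a small lithium addition to potentiate weak responses. Hill-equation AC50 from ratio and donor-channel data.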
NPSR antag: blocks cAMP signaling of the human neuropeptide S receptor; Potency, µM (highest dose often 38.3 µM), inactives show at the top dose activity change, negative = inhibition, usual class: inhibitors; CHO-NPSR cells, cAMP TR-FRET, antagonist mode; 220,000 tested, 1% active; AID 1461; Q6W5P4; further: potency means the concentration at half of the fitted maximal effect; nearly all actives have a fitted effect of over 50% in size
Target sequence (Q6W5P4 whole entry, looked up): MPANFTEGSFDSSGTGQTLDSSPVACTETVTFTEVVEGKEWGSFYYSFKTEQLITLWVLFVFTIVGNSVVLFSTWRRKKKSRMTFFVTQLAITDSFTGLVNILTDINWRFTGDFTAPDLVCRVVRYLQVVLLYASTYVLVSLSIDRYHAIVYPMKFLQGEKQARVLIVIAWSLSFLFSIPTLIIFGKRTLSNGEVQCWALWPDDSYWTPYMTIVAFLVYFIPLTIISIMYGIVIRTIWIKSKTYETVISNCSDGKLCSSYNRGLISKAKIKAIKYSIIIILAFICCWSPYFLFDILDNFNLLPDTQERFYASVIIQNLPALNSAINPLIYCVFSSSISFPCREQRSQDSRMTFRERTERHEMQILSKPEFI
IMPase cell inh: IMPase inhibition in cells; CHO-M1 cells, IP1 accumulation, HTRF TR-FRET ratio; inhibition (IP1 accumulation), % at 46.1 µM; 120,000 tested, under 10 active; AID 901; active means well fitted curve in the direction sought with a large enough effect in the signal ratio, not every such curve was filed as active; inconclusive means small, poorly fitted or top-dose-only effect, or a change in a side signal; inactive means no such curve, though single readings can be large or run the other way; the % refers to the signal ratio;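 further: cells stimulated with carbachol in lithium chloride buffer; plate controls were DMSO basal wells for no effect and reference inhibitor wells for full effect; higher means more IMPase inhibition seen as more IP1 and lower FRET ratio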
Target sequence (P97697 whole entry, looked up): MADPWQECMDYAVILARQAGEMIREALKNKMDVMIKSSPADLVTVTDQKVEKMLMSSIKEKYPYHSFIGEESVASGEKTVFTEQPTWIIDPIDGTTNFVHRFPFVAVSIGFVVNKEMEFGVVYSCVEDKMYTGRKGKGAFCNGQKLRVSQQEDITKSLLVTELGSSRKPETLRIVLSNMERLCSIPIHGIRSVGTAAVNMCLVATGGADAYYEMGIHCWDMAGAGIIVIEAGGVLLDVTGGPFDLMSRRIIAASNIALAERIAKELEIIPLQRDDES
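Seeded CHO-M1 cells were dosed with compound at up to 46 uM, stimulated with carbachol for 30 min, then lysed in IP-One detection reagents. Higher IP1 lowers the TR-FRET signal.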
* hit, by the source's call; ? = inconclusive; / = no result shown; [ ] = dose if it differs, or a comment. The entries come from a sample that favours hits as a whole. Unless noted, the call rests on the fitted dose curve; in most records, active means well fitted curve in the direction sought with a large enough effect; inconclusive means small, poorly fitted or top-dose-only effect, or another doubt; inactive means no such curve, though single readings can be large; an effect the other way counts as inactive or inconclusive. Unless noted, on the % scale 0 is the no-effect control and ±100 the full control effect.

SMILES	IMPase Li inh	NPSR antag	IMPase cell inh
O=C(NCc1ccco1)c1ccc2c(=O)n(-c3ccccc3)c(=S)[nH]c2c1	13µM*	1%[46.1 µM]	-27
Cn1c(C(=O)N2CCN(C(=O)c3ccco3)CC2)cc2c(=O)n3ccccc3nc21	10µM*	12%[46.1 µM]	?
CCCC(=O)Nc1ncnc2c1ncn2[C@@H]1O[C@H]2COP(=O)(O)O[C@@H]2[C@@H]1OC(=O)CCC	-5%	/	3[20.6 µM]
CCCn1c(NC(=O)c2ccc(F)cc2)nc2ccccc21	5%	-35%	/
O=c1[nH]ncc2c3ccccc3n(Cc3ccccc3)c12	-8%[38.3 µM]	5%[46.1 µM]	0
C=CCc1cccc(CNc2nc3ccccc3n2CCC)c1O	9%[38.3 µM]	10µM*	8
CC(C)n1c(=S)[nH]c2scc(-c3cccs3)c2c1=O	/	19%	/
O=C(/C=C/c1ccccc1Cl)c1ccccc(=O)c1O	4%	10µM*	/
CCc1cc2cc3c(cc2nc1SCC(=O)Nc1nccs1)OCO3	13µM*	10µM*	?
O=c1c2c(-c3cccs3)csc2ncn1-c1ccccc1	2%	14%[46.1 µM]	-4
O=C(c1cnccn1)N1CCC2(CCCN(c3cccc(-c4ccccc4)c3)C2)CC1	11%	/	/
CC1(C)CC(=O)C=C(NC2=CC3OC(c4ccccc4)OCC3OC2=O)C1 (centres undefined)	15%	2.5µM*	/
CCOc1cc2[nH]c(=S)n(CCCC(=O)NCc3ccco3)c(=O)c2cc1OCC	14µM*	-10%[46.1 µM]	-1
COc1cccc(CS(=O)(=O)c2nnnn2CC(C)C)c1	15%	/	/
Cc1ccc(-c2cc(-c3ccccc3)[nH]c(=S)c2C#N)cc1	?	-4%[46.1 µM]	-9[1.84 µM]
O=C(OCn1ncc(Br)c(Br)c1=O)c1ccc(F)cc1	7.1µM*	2.5µM*	?
Cc1c(/C(O)=C2/C(=O)C(=O)N(Cc3cccnc3)C2c2ccccn2)cnn1-c1ccccc1 (centres undefined)	?	11%	/
CCc1c(C)nc2cc(-c3cc(OC)cc(OC)c3)nn2c1N1CCN(CCN2CCOCC2)CC1	-26%	-16%	1
CC(C)[C@H]1C(=O)C(C(N)=O)=C(O)[C@]2(O)C(=O)C3=C(O)c4c(O)ccc(N(C)C)c4C[C@H]3C[C@@H]12	/	/	1
COC(=O)C1=C(C(=O)OC)C(c2ccc(OC)c(OC)c2)c2sc(=O)[nH]c2S1 (centres undefined)	12%	-7%	/
C#CCCCC(=O)Nc1ccccc1	-10%	/	/
C[C@H]1[C@H]2CC[C@H]3[C@@H]4CC=C5C[C@@H](N(C)C)CC[C@]5(C)[C@H]4CC[C@]23CN1C	18%	/	/
Cc1cc(N/N=C/c2ccc(N(C)C)cc2)nc(NCc2ccccc2)n1	/	10µM*	/
CC(C)(C)c1onc(OCP(=O)(O)O)c1C[C@@H](N)C(=O)O	/	/	5
CCOC(=O)c1ccc(Cl)c(NC(=O)c2ccc(-c3ccccc3)cc2)c1	-11%[38.3 µM]	27%[46.1 µM]	-2
SMILES	IMPase Li inh	NPSR antag	IMPase cell inh
O=C(NNc1c2ccccc2nc2ccccc12)c1ccc(O)cc1	50%	-14%	14
COc1ccc(C2C(C(=O)c3ccco3)=C(O)C(=O)N2c2nnc(C)s2)cc1 (centres undefined)	11µM*	?	/
O=c1[nH]c2c(s1)C(c1ccc(O)cc1)C1C3CCC(C3)C1S2 (centres undefined)	37%[38.3 µM]	10µM*	-11
Cc1cccc(NC(=O)CSc2nc3ccccc3nc2N2CCC(C)CC2)c1	/	/	1
Cn1c(SCc2ccccn2)nc2c1c(=O)[nH]c(=O)n2C	/	11%	/
CCNC(=O)Nc1ccc(-n2nc(C)c(C(=O)OCC)c2C)nc1	-6%	7%	/
O=C(COc1ccccc1)NNc1c2ccccc2nc2ccccc12	53%[38.3 µM]	10µM*	18
Oc1cc(O)cc(/C=C\c2ccc(O)c(O)c2)c1	/	/	10
Cc1ccc(NC(=S)N(CCCN2CCCC2)Cc2cccn2Cc2ccc(Cl)cc2)cc1Cl	16%	-59%	/
COc1cc(/C=C2\SC(=O)NC2=O)ccc1Oc1ccc([N+](=O)[O-])cc1[N+](=O)[O-]	14%	10µM*	/
COC(=O)N1CCC[C@@]2(CCN(C(=O)Nc3ccc(OC)cc3)C2)C1	4%	/	/
CCOC(=O)c1sc2nc(N3CCOCC3)c3c(c2c1N)CC(C)(C)N(C)C3	-12%[38.3 µM]	-10%[46.1 µM]	-9
CCn1cc(C(=O)NCC2CCCO2)c(=O)c2cc(S(=O)(=O)N3CCC(C)CC3)ccc21 (centres undefined)	-2%[38.3 µM]	-11%[46.1 µM]	10
CC[C@H]1C(c2cccc(Cl)c2)=NN(c2ccccc2)[C@@H]1CO	22µM*	/	/
CCN1CCN(C(=O)c2cc(-c3cccnc3)nc3ccc(Br)cc23)CC1	13µM*	13%[46.1 µM]	-16
O=C1c2cccc3cccc(c23)C(=O)N1c1nccs1	-12%[38.3 µM]	-2%[46.1 µM]	4
CNC(=O)NC(=O)CSc1nc(-c2cccs2)c(C#N)c(=O)[nH]1	5µM*	?	/
CC(C)c1nc2sc3c(N4CCCCC4)ncnc3c2c2c1CCCC2	/	/	8
C=CCOc1ccc(C2C(C(=O)c3ccco3)=C(O)C(=O)N2c2nnc(C)s2)cc1 (centres undefined)	11µM*	-51%	/
Cn1c(=O)c2c(O)c([N+](=O)[O-])c(=O)n(C)c2n(C)c1=O	/	12%	/
CNC1C(O)C2OC3OC(C)CC(=O)[C@@]3(O)O[C@H]2[C@H](NC)C1O (some centres undefined)	-1%	/	/
Cc1ccc(S(=O)(=O)N2CCC(C(=O)Nc3nnc(-c4ccc(F)cc4)s3)CC2)cc1	?	-33%	/
CCN(CC)c1ccc2c(C)cc(=O)oc2c1	-8%	/	/
CCCCC/C=C\C/C=C\C/C=C\CCCCCCC(=O)NC(C)C(=O)O (centres undefined)	10%	/	/
N#C/C(=C/c1ccc(N2CCCCCC2)o1)c1ccc(Cl)cc1	20%[38.3 µM]	10µM*	13
SMILES	IMPase Li inh	NPSR antag	IMPase cell inh
CCOc1cc2[nH]c(=S)n(CCC(=O)NCc3ccco3)c(=O)c2cc1OCC	?	-12%	/
S=c1nc[nH]c2c1[nH]c1ccccc12	4.5µM*	?	?
Cc1ccccc1-c1ncnn1-c1sc2c(c1C#N)CCCCC2	/	/	-12
COC(=O)N1CC=CC1(C)C(=O)NCc1ccc(C)o1 (centres undefined)	-5%	/	/
CCOC(=O)Cc1csc(NC(=O)CSc2nc(-c3ccccc3)c(C#N)c(=O)[nH]2)n1	-26%	-1%	/
COc1ccccc1-c1nc2n(n1)C(c1ccccc1Cl)C(C(=O)Nc1cccnc1)=C(C)N2 (centres undefined)	/	/	4
CCc1ccc(OCc2cnc(Cl)s2)cc1	3%	3%	/
COc1cc(NC(=O)c2cc(-c3ccco3)on2)c(OC)cc1Cl	11µM*	8%[46.1 µM]	6
CC1=CC(=O)CC(C)(C)C1(O)/C=C/C(C)=C\C(=O)O (centres undefined)	0%	/	-5
CC(=O)Nc1cccc(NC(=O)c2cc(-c3cccnc3)nc3ccc(Cl)cc23)c1	12%	-16%	/
CC1=NNC(=O)/C1=C\c1cn(-c2ccccc2)nc1-c1ccc(F)cc1	21%	-53%	/
Clc1ccccc1C(c1ccccc1)(c1ccccc1)n1ccnc1	26%	5µM*	5[20.6 µM]
